# This is part of a sample that, as a whole, favours compounds with a hit. Of some 79,000 tested, about 15% had one in any assay. A number with no mark means an inactive call. The source made the active and inactive calls. Cut-off read from the data, not from the text of the source: active = growth inhibition above about 70%; inactive = the rest.
# Columns and labels:
# [1] = NCI Yeast Anticancer Drug Screen. Data for the rad50 strain (AID 155);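 note: 0% = growth of vehicle-only cultures of the same strain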; conditions: S. cerevisiae rad50 strain growth inhibition; at 50.0 µM; stronger effect = higher value
# Method in brief: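 Readout: growth inhibition relative to vehicle-treated cultures. Compound exposure was carried out in a genetically defined yeast strain deficient in DNA damage repair.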
# [2] = NCI Yeast Anticancer Drug Screen. Data for the mec2-1 strain (AID 157); conditions: S. cerevisiae mec2-1 strain, at 50.0 µM, stronger effect = higher value
# Method in brief: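 Strain: mec2-1 (DNA repair/cell cycle alteration). Compound exposure, then growth measured; inhibition expressed relative to vehicle.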
# [3] = NCI Yeast Anticancer Drug Screen. Data for the sgs1 mgt1 strain (AID 161);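 note: 0% = growth of cultures given vehicle only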; conditions: S. cerevisiae sgs1 mgt1 strain, at 50.0 µM, stronger effect = higher value
# Method in brief: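 Mutant yeast exposed to compound; growth scored against vehicle-only wells.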
# [4] = NCI Yeast Anticancer Drug Screen. Data for the cln2 rad14 strain (AID 165);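 note: 0% = growth equal to vehicle treated cultures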; conditions: S. cerevisiae cln2 rad14 strain, at 50.0 µM, stronger effect = higher value
# Method in brief: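 Compounds are applied to the cln2 rad14 yeast strain, and growth is then compared with that of vehicle-treated cultures to give inhibition.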
# [5] = NCI Yeast Anticancer Drug Screen. Data for the bub3 strain (AID 167); conditions: S. cerevisiae bub3 mutant strain, at 50.0 µM, stronger effect = higher value
# Method in brief: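 Readout: yeast growth inhibition, expressed relative to vehicle-only wells. The test organism is a mutant strain from a panel with lesions in DNA repair or checkpoint genes.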
# [6] = NCI Yeast Anticancer Drug Screen. Data for the mlh1 rad18 strain (AID 175); conditions: S. cerevisiae mlh1 rad18 strain growth inhibition; at 50.0 µM; stronger effect = higher value
# Method in brief: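 Read-out is yeast growth inhibition, calculated against vehicle-only controls. The compound was applied to a strain engineered with DNA damage repair alterations.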
SMILES,growth inhibition [1],growth inhibition [2],growth inhibition [3],growth inhibition [4],growth inhibition [5],growth inhibition [6]
ClCCCCBr,17.6%,-14.2%,20.4%,13.5%,2.4%,18.8%
Oc1cccc(-c2ccccc2)c1,20.5%,17.2%,20.3%,5.35%,30.1%,21.2%
C#CC1(OC(C)=O)CCC2C3CCC4=CC(=O)CCC4(C)C3CCC21C (configuration not stated),32%,6.1%,4.4%,-11.2%,-8.8%,19.7%
CCOP12(OCC)NC(=O)OC1(C(F)(F)F)c1ccccc1O2 (configuration not stated),-19.4%,3.9%,-38%,-7%,-26.4%,-36.4%
CO[C@H](C)[C@](O)(C(=O)OCC1=CC[N+]2([O-])CC[C@H](O)[C@@H]12)C(C)C (some centres not stated),1.75%,-20.2%,2.35%,7.25%,-8.95%,-10.2%
O=S(=O)(Nc1ccc(-c2ccccc2)cc1)c1ccc([As](=O)(O)O)cc1,38.6%,24.7%,54.2%,-1.65%,18.9%,40%
C(=NCCN=CC1CCCC[N-]1)C1CCCC[N-]1.[Cu+2].[O-][Cl+3]([O-])([O-])O (configuration not stated),79.8% (active),71% (active),44.5%,90% (active),69.5%,82.7% (active)
OCCN1CCN(c2cccc(Cl)c2)CC1,-7.5%,-12.7%,-34.6%,-11.1%,-8.05%,-4.8%
COC1OCC(N=[N+]=[N-])C(OC)C1O (configuration not stated),18.8%,-12.4%,-3.1%,-19.2%,5.65%,-1.8%
CC(C)c1cccc(C(C)C)c1NC(=O)/C(CC(=O)CC(c1ccccc1)c1c(O)c2ccccc2oc1=O)=N/O (configuration not stated),-45.5%,4.85%,19.1%,-32.1%,-15.8%,18.3%
CC(=O)OC(c1ccccc1Cl)C(Cl)(Cl)Cl (configuration not stated),-16.9%,-9.35%,-4.65%,-39.9%,-14.2%,-5.55%
S=C(N=Nc1ccccc1)NNc1ccccc1.[Zn+2],28.1%,-9.35%,19.4%,12.3%,36%,12.3%
CCCCOP(=O)(OCCCC)Oc1ccc2ccccc2c1,93.1% (active),93.2% (active),95.4% (active),92.8% (active),95.1% (active),95.4% (active)
Nc1cc([N+](=O)[O-])cc([N+](=O)[O-])c1,-6.6%,-9.3%,30.1%,4.9%,2.5%,41.3%
C=C1CCN2CC[C@@H](OC(=O)/C(C)=C\C)[C@@H]12,1.65%,1.3%,7.1%,-1.9%,12.9%,-22.1%
CNCC(C)c1ccccc1OC (configuration not stated),-9.6%,-6.7%,2%,26.4%,13.3%,-5.9%
CS(=O)(=O)NC(=NCCOS(C)(=O)=O)N[N+](=O)[O-],9%,-8.5%,19.4%,-6.85%,1.9%,11.8%
COC(=O)C1C(OC(=O)c2ccccc2)CC2CCC1N2C(N)=O (configuration not stated),-12.6%,-0.75%,-8.05%,-23%,-15.9%,3.3%
[Cl][Sn]1([Cl])[CH2]CCCCCC[CH2][Sn]([Cl])([Cl])[CH2]CCCCCC[CH2]1,26.4%,6.75%,24.1%,33.8%,-2.05%,18.7%

SMILES,growth inhibition [1],growth inhibition [2],growth inhibition [3],growth inhibition [4],growth inhibition [5],growth inhibition [6]
CCOP(=O)(O)C1CCCC(C)[N-]1.CCOP(=O)(O)C1CCCC(C)[N-]1.CCOP(=O)(O)C1CCCC(C)[N-]1.[Ti+3] (configuration not stated),1.7%,0.1%,-6.55%,-24.1%,-6.3%,2.6%
Oc1ccccc1C=NCCN=Cc1ccccc1O.[Fe],11.8%,22.2%,5.35%,6.25%,46%,13.6%
CCC1(N)C(=O)OCc2c1cc1n(c2=O)Cc2cc3ccccc3nc2-1 (configuration not stated),4.8%,-17.5%,-39.6%,-7.75%,-17.1%,-12.3%
CN(C)CCNc1nc2c(no[n+]2[O-])c2ccccc12,-28.9%,-24.8%,-14.3%,-12.8%,3.35%,-19.9%
CCC1NCCc2cc(OC)c(O)cc21 (configuration not stated),-5.9%,0.35%,-6.25%,1.4%,1.85%,-11.4%
C=C[Se](=C(C#N)C#N)c1ccccc1 (configuration not stated),-3.35%,28%,5.75%,4.35%,-16.4%,0.7%
Cn1nnc(-c2nnn(C)n2)n1,-19.1%,-12.5%,-8.65%,-14.8%,-15.9%,-19.6%
CN1[C@@H](CC(=O)c2ccccc2)CCC[C@H]1CC(=O)c1ccccc1,21.2%,5.4%,42.5%,37.3%,28.2%,1.25%
COC(=O)C1C(C)N1P(=O)(OC)OC (configuration not stated),7.3%,3.65%,-7.55%,-44%,-4.3%,6.6%
CC1OC(OC2C(O)CC(OC3C(O)CC(OC4CCC5(C)C(CCC6C5CCC5(C)C(C7=CC(=O)OC7)C(O)CC65O)C4)OC3C)OC2C)CC(O)C1O (configuration not stated),-12.8%,10.6%,-19.1%,-13.1%,-5.45%,27.6%
C=CCn1nnc(N)n1,-11.8%,7.15%,-21.8%,19.5%,8.35%,-2.25%
CC[N+](CC)(CC)CC.[C-]#[O+].[C-]#[O+].[C-]#[O+].[Cr+4].[c-]1[c-][c-][cH-][c-]1,11.3%,12.4%,8.75%,-10.8%,6.65%,-5.8%
COC(=O)c1cc([N+](=O)[O-])cc([N+](=O)[O-])c1,9%,32.2%,16.5%,-8.4%,18.4%,34.1%
C[C@@]1(C(=O)c2ccccc2)N(c2ccccc2)[C@@]1(C)C(=O)c1ccccc1,8.9%,8.3%,4.35%,21.8%,16.1%,32.4%
Cc1ccc(NC(=O)c2cc3ccccc3cc2O)c(C)c1,17.1%,-16.1%,20.7%,8.75%,17.9%,21.8%
N#CCc1ccccc1.N#CCc1ccccc1.[C-]#[O+].[C-]#[O+].[C-]#[O+].[C-]#[O+].[W],-10.9%,-16.2%,-7.1%,-33.2%,-5.05%,-11.3%
COc1cc(C2(C)CCCCC2)c(OC)cc1C1(C)CCCCC1,-8.1%,1.25%,23.4%,-69.2%,2.75%,9.15%
CCOP(=O)(CCP(=O)(OCC)OCC)OCC.C[CH2][Sn]([Cl])([Cl])[CH2]C,42.9%,52.1%,45.5%,46%,42.1%,41%

# From PubChem BioAssay (NCI)
